According to PubChem BioAssay (NCATS):
“And” between values parts separate entries of the source, which are not always exact repeats. Identical values can stand only once. Records with an inconclusive call do not appear. The source made the active and inactive calls. Unless noted, the call rests on the fitted dose curve; in most records, active means well fitted curve in either direction with a large enough effect (not every such curve was filed as active); inconclusive means small, poorly fitted or top-dose-only effect, or another doubt; inactive means flat fitted curve, though single readings scatter.

Tests used:
[1] = AP1 Signaling Pathway (AID 357); conditions: ME-180 AP-1-bla reporter, EGF-induced, beta-lactamase ratio, 5 h;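 further: ME-180 reporter cells stimulated with EGF at its EC50 level; on the % scale 0 is the no-effect control and ±100 the full control effect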
Method in brief: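 AP-1-bla ME-180 cells, Opti-MEM + 0.5% dialyzed FBS, plated overnight 37 °C. Cpd titration + EC50 EGF, 5 h 37 °C. CCF4 2.5 h RT; ex 405, em 460/530 ratio → %activity, AC50.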

[2] = molecular target: Cytochrome P450 1A2 (Homo sapiens) (UniProt P05177); assay: p450-cyp1a2 (AID 410; calls by dose curve; further: potency means the concentration at half of the fitted maximal effect;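 on activity change, negative = inhibition: -100% = full effect of reference inhibitor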); conditions: recombinant CYP1A2, luciferin-ME demethylation, luminescence; series mostly up to 57 µM
Chain of Cytochrome P450 1A2 (Homo sapiens) (P05177 whole entry, looked up): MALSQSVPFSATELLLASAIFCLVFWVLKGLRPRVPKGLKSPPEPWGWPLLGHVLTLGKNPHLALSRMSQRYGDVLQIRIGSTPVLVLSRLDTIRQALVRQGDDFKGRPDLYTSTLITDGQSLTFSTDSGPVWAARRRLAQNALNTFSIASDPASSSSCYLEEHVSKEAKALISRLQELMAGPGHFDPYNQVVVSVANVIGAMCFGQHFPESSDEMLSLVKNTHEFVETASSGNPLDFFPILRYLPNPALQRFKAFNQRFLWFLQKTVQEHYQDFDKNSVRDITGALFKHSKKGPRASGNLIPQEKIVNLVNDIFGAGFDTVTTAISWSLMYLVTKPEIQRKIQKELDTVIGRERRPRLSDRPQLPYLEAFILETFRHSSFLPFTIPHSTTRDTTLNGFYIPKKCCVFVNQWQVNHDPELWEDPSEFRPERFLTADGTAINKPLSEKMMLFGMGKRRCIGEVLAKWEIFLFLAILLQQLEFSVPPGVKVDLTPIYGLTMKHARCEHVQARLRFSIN
Method in brief: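 Human CYP1A2 (20nM) demethylated Luciferin-ME at its Km (100uM) in 100mM KPO4. After 10 min compound preincubation, NADPH regeneration ran the reaction 60 min at room temperature. Luciferin was read by luminescence, normalized to 57 uM furafylline.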

[3] = NFAT Signaling Pathway (AID 444); conditions: Jurkat NFAT-bla M1, carbachol, beta-lactamase ratio, 5 h;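 further: carbachol stimulus at about its EC50 of 1 µM final; on the % scale 0 is the no-effect control and ±100 the full control effect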
Method in brief: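 Jurkat cells with NFAT-driven β-lactamase reporter and co-expressed M1 receptor, stimulated with carbachol (final 1 uM, ~EC50), compound titration, 5 h at 37 °C. CCF4 loaded 1 h at RT; 460/530 nm ratio gave %activity and AC50.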

[4] = Stat Signaling Pathway (AID 446); conditions: ME-180 SIE beta-lactamase reporter, IL-6 stimulated, 5 h;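 further: ME-180 cervical cancer cells given 40 pM IL-6 alongside compound; SIE-controlled beta-lactamase reporter measured as 460/530 nm FRET emission ratio; on the % scale 0 is the no-effect control and ±100 the full control effect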
Method in brief: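 ME-180 SIE-bla cells; overnight plating; cpd + IL-6 40 pM, 5 h, 37 C; LiveBLAzer 2.5 h RT; 460/530 nm emission ratio. Normalized to 300 pM IL-6 and 125 nM JAK inhibitor controls.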

[5] = molecular target: Mitogen-activated protein kinase 10 (Mus musculus) (UniProt Q61831); assay: JNK3 AlphaScreen Assay (AID 530); conditions: JNK3 lysate, c-Jun phosphorylation; series mostly up to 57.1 µM;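 further: kinase came from lysate of stimulated human HepG2 cells; signal reports phosphorylation of biotinylated GST-cJun 1-79 at Ser73 with 10 µM ATP; on the % scale 0 is the no-effect control and ±100 the full control effect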
Method in brief: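 qHTS format: compounds tested as titrations against IL-1beta/TNF-alpha-activated HepG2 lysate JNK3 with biotin-GST-cJun substrate and 10 uM ATP at room temperature. Loss of anti-phospho-cJun AlphaScreen signal indicates inhibition.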

[6] = molecular target: 3',5'-cyclic-AMP phosphodiesterase 4B (Homo sapiens) (UniProt Q07343); assay: qHTS Assay for Inhibitors of PDE-IV (AID 607; active means well fitted activation curve with a large enough effect in the main read-out, with a control signal flat, not every such curve was filed as active; further: % of control where 0% means no effect); conditions: HEK293 ACTOne CNG channel cells, membrane potential fluorescence; series mostly up to 22.9 µM
Chain of 3',5'-cyclic-AMP phosphodiesterase 4B (Homo sapiens) (Q07343 whole entry, looked up): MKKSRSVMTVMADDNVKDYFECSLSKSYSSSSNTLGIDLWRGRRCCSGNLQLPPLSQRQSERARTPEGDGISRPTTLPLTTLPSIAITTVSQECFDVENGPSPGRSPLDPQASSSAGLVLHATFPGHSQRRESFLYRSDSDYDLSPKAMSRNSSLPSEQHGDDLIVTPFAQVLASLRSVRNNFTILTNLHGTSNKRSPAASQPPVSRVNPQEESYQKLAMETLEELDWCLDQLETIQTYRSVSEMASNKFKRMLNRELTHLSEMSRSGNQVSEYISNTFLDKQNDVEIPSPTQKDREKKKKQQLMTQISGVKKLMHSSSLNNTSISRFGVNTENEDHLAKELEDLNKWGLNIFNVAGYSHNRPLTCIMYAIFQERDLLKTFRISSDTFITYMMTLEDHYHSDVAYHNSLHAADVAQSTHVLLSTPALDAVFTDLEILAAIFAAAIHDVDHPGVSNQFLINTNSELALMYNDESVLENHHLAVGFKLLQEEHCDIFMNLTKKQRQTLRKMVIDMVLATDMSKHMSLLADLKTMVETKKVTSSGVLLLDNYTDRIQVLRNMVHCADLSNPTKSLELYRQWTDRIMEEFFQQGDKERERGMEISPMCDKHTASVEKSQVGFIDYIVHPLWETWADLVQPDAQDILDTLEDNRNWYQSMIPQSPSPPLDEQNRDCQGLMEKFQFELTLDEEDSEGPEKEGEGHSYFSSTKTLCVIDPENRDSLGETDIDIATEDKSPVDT
Method in brief: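 ACTOne HEK293 cells carry a modified cAMP-gated CNG channel and express endogenous PDE4; plated 1000 cells/well, compounds up to 22.9 uM final. Membrane-potential dye fluorescence (ex 535/em 590) was read; parental cells received 10 uM forskolin + 100 uM RO 20-1724.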

[7] = qHTS Assay for Lipid Storage Modulators (AID 1519; calls by dose curve); conditions: Drosophila S3 cells, BODIPY lipid droplet/cell ratio, laser cytometry, cells loaded with oleic acid; for activity change, negative = inhibition: at 25.7 µM (top of the series)
Method in brief: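 Cells seeded at 5,000 per well were treated with compounds over a concentration series and loaded with oleic acid (400 uM, as added). Lipid droplet fluorescence (488 nm excitation, 500-530 nm channel) was read by laser-scanning cytometry and normalized to 20 uM Triacsin C.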

[8] = molecular target: ATP-dependent 6-phosphofructokinase (Trypanosoma brucei brucei) (UniProt O15648); assay: qHTS Assay to Find Inhibitors of T. brucei phosphofructokinase: hit validation (AID 492961; active means well fitted curve in the direction sought with a large enough effect; an effect the other way counts as inactive or inconclusive); conditions: T. brucei PFK, ADP-Glo luminescence; series mostly up to 24.3 µM
Chain of ATP-dependent 6-phosphofructokinase (Trypanosoma brucei brucei) (O15648 whole entry, looked up): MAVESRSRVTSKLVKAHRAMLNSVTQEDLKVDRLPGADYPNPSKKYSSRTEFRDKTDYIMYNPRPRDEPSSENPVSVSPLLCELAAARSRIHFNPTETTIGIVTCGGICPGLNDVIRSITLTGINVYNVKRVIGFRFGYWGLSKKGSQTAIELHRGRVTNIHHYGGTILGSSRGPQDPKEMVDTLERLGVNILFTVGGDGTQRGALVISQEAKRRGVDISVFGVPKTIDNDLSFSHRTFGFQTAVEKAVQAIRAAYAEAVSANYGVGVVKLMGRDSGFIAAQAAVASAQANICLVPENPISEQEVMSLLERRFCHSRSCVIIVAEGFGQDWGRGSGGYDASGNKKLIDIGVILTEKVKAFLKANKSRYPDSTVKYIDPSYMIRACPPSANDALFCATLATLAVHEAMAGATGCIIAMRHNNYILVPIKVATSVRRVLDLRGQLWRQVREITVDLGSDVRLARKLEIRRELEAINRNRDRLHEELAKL
Method in brief: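 Inhibition of parasite PFK is measured as reduced ADP formation, quantified via luciferase after ATP depletion. Assay used 0.1 mM ATP, 0.5 mM F6P, 1.25 nM enzyme, 45 min incubation.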

[9] = qHTS profiling for inhibitors of Plasmodium falciparum proliferation (AID 504749; active means well fitted curve in the direction sought with a large enough effect; an effect the other way counts as inactive or inconclusive;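 further: 0% = DMSO vehicle and full inhibition = artemisinin control; nearly all actives have a fitted effect of over 60% in size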); conditions: P. falciparum in erythrocytes, SYBR Green DNA, 72 h
Method in brief: (§1)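 Readout was DNA-dye fluorescence from lysed cultures, ex 485/em 535 nm. Parasitized red cells had grown 72 h with compound; data scaled between 0.29 uM artemisinin and DMSO wells and corrected using vehicle-only plates.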

AS120 = assay: as above; conditions: P. falciparum in erythrocytes, SYBR Green DNA, 72 h; series mostly up to 28.7 µM
Method in brief: as §1

CP238 = assay: as above; conditions: P. falciparum in erythrocytes, SYBR Green DNA, 72 h; series mostly up to 12.8 µM
Method in brief: as §1

CP250 = assay: as above; conditions: P. falciparum in erythrocytes, SYBR Green DNA, 72 h; series mostly up to 12.8 µM
Method in brief: as §1

CP262 = assay: as above; conditions: P. falciparum in erythrocytes, SYBR Green DNA, 72 h; series mostly up to 12.8 µM
Method in brief: as §1

CP265 = assay: as above; conditions: P. falciparum in erythrocytes, SYBR Green DNA, 72 h; series mostly up to 12.8 µM
Method in brief: as §1

FAB9 = assay: as above; conditions: P. falciparum in erythrocytes, SYBR Green DNA, 72 h; series mostly up to 12.8 µM
Method in brief: as §1

JCK = assay: as above; conditions: P. falciparum in erythrocytes, SYBR Green DNA, 72 h; series mostly up to 12.8 µM
Method in brief: as §1

PC49 = assay: as above; conditions: P. falciparum in erythrocytes, SYBR Green DNA, 72 h; series mostly up to 12.8 µM
Method in brief: as §1

[10] = molecular target: Ubiquitin carboxyl-terminal hydrolase 1 (Homo sapiens) (UniProt O94782); assay: Inhibitors of USP1/UAF1: Pilot qHTS (AID 504865; active means well fitted curve in the direction sought with a large enough effect; an effect the other way counts as inactive or inconclusive;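 further: rhodamine fluorescence freed from ubiquitin-rhodamine substrate followed over time; top concentration of the series differs between compounds; on the % scale 0 is the no-effect control and ±100 the full control effect; nearly all actives have a fitted effect of over 35% in size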); conditions: purified USP1/UAF1, Ub-rhodamine cleavage fluorescence; series mostly up to 54.9 µM
Chain of Ubiquitin carboxyl-terminal hydrolase 1 (Homo sapiens) (O94782 whole entry, looked up): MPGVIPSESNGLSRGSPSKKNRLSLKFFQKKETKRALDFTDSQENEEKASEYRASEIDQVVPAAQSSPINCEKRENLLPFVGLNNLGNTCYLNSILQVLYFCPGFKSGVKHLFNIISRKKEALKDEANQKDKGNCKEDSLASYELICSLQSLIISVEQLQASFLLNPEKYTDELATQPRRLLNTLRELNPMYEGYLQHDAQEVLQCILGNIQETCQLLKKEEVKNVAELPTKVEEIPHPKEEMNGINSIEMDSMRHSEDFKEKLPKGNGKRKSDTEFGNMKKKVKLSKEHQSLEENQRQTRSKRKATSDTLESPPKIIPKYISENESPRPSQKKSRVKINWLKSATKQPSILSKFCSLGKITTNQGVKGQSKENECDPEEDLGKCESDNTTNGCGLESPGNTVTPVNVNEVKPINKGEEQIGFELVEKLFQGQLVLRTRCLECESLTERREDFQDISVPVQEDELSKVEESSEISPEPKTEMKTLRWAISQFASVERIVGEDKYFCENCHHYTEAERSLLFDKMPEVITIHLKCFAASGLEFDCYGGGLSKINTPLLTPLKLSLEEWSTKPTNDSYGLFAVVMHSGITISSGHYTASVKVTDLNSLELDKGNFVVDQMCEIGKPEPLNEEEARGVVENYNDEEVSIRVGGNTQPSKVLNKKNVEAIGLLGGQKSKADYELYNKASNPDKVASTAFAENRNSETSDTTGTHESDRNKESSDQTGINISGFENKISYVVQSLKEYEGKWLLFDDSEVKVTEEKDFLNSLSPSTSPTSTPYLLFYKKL
Method in brief: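 USP1/UAF1 complex at 1 nM preincubated 15 min at room temperature with compound, then Ub-Rho substrate added at 150 nM final. Fluorescence (480/540 nm) read kinetically in 50 mM HEPES pH 7.8, 0.5 mM EDTA, 1 mM TCEP, 0.1 mg/ml BSA, 0.01% Tween-20.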

[11] = molecular target: Glucocorticoid receptor (Homo sapiens) (UniProt P04150); assay: GR-GFP Redistribution (AID 450;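 active means compounds whose dose series gives a full or clear partial fitted curve of increased nuclear translocation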; further: potency means the concentration at half of the fitted maximal effect); conditions: U2OS GR-GFP nuclear translocation, laser cytometry, 2 h
Chain of Glucocorticoid receptor (Homo sapiens) (P04150 whole entry, looked up, the tested form may be a part): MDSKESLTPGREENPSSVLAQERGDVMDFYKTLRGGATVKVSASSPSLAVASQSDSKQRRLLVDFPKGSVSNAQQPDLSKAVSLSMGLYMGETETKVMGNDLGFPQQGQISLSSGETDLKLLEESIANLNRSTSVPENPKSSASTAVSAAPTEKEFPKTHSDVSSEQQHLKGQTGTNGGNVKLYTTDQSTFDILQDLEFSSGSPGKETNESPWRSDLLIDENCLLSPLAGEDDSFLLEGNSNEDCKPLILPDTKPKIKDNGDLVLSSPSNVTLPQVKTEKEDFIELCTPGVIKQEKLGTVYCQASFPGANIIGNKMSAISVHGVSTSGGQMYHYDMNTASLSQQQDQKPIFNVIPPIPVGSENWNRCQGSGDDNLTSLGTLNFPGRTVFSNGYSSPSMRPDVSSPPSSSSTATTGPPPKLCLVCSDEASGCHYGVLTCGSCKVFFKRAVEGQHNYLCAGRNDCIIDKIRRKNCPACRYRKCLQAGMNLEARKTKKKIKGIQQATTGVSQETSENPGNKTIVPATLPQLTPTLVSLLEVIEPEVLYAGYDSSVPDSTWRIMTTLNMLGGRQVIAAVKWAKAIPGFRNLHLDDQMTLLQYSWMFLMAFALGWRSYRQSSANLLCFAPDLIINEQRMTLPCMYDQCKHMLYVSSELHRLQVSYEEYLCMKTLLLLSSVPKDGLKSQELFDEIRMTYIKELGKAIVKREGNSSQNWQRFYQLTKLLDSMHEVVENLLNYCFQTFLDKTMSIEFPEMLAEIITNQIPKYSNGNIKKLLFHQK

[12] = molecular target: Glucocorticoid receptor (Homo sapiens) (UniProt P04150); assay: GR-EFC Redistribution (AID 451; calls by dose curve; further: potency means the concentration at half of the fitted maximal effect); conditions: CHO-K1 GR-EFC translocation, beta-gal luminescence, 2 h
Method in brief: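 CHO-K1 cells expressing nuclear EA and GR-ED fragments of b-gal; compounds titrated up to 46 uM final, 2 h at 37 C. GR nuclear translocation read as complemented b-gal luminescence after 1 h RT detection.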

[13] = measured here: cell count channel max response
[14] = measured here: lipid channel max response
[15] = at 7.69 µM (top of the series) unless noted

C[C@@H]1COc2c(N3CCN(C)CC3)c(F)cc3c(=O)c(C(=O)O)cn1c23
-7.85%: max response [7, 13]
inactive: activity change, negative = inhibition ([1]; at 17.2 µM (top of the series)) -1.23% | activity change, negative = inhibition ([1]; at 38 µM (top of the series)) 11.6% | Potency [2] | activity change, negative = inhibition ([3]; at 17.2 µM (top of the series)) -4.07% | activity change, negative = inhibition ([3]; at 38 µM (top of the series)) 4.93% | activity, negative = inhibition ([4]; at 17.2 µM (top of the series)) 4.46% | activity, negative = inhibition ([4]; at 38 µM (top of the series)) -5.77% | Potency [5] | Potency [6] | activity change, negative = inhibition [7] -0.7% | outcome [8] | activity, negative = inhibition ([9]; at 28.7 µM (top of the series), parasite line A) 3.1% | activity, negative = inhibition ([9]; at 28.7 µM (top of the series), parasite line B) 11.1% | Potency (AS120) | Potency (CP238) | Potency (CP250) | Potency (CP262) | Potency (CP265) | Potency (FAB9) | Potency (JCK) | Potency (PC49)
-10.5%: max response [7, 14]

O=C(c1ccccc1)c1ccc2n1CC[C@H]2C(=O)O
-5.21%: max response [7, 13]
active: Potency [2] 15.8 µM
-1.68%: max response [7, 14]
inactive: activity change, negative = inhibition ([1]; at 17.2 µM (top of the series)) -5.93% | activity change, negative = inhibition ([1]; at 38 µM (top of the series)) -1.3% | activity change, negative = inhibition ([3]; at 17.2 µM (top of the series)) -13.5% | activity change, negative = inhibition ([3]; at 38 µM (top of the series)) -0.138% | activity, negative = inhibition ([4]; at 17.2 µM (top of the series)) 0.0746% | activity, negative = inhibition ([4]; at 38 µM (top of the series)) 5.51% | Potency [5] | Potency [6] | activity change, negative = inhibition [7] 1.19% | outcome [8] | Potency [10] | activity, negative = inhibition ([9]; at 12.8 µM (top of the series), parasite line A) 1.36% | activity, negative = inhibition ([9]; at 12.8 µM (top of the series), parasite line B) 2.01% | Potency (AS120) | Potency (CP238) | Potency (CP250) | Potency (CP262) | Potency (CP265) | Potency (FAB9) | Potency (JCK) | Potency (PC49)

O=C(O)/C=C\c1ccc(O)c(O)c1
-1.26%: max response [7, 13]
inactive: activity change, negative = inhibition ([1]; at 17.2 µM (top of the series)) -12.5% | activity change, negative = inhibition ([1]; at 38 µM (top of the series)) -5.91% | Potency [2] | activity change, negative = inhibition [3, 15] -7.46% [at 38 µM] | activity, negative = inhibition ([4]; at 17.2 µM (top of the series)) 3.52% | activity, negative = inhibition ([4]; at 38 µM (top of the series)) 10.1% | Potency [11] > 46 µM and > 20.6 µM | Potency [12] > 46 µM and > 20.6 µM | Potency [5] | Potency [6] | activity change, negative = inhibition [7] -3.56% | Potency [10]
-2.45%: max response [7, 14]

CC(=O)O[C@]1(C(C)=O)CC[C@@H]2[C@@H]3C=C(Cl)C4=CC(=O)[C@H]5C[C@@H]5[C@]4(C)[C@H]3CC[C@]21C
-4.56%: max response [7, 13]
-7.45%: max response [7, 14]
inactive: activity change, negative = inhibition ([1]; at 17.2 µM (top of the series)) 5.64% | activity change, negative = inhibition ([1]; at 38 µM (top of the series)) 3.07% | Potency [2] | activity change, negative = inhibition ([3]; at 17.2 µM (top of the series)) -18.6% | activity change, negative = inhibition ([3]; at 38 µM (top of the series)) -9.31% | activity, negative = inhibition [4, 15] -5.59% [at 17.2 µM] | Potency [5] | Potency [6] | activity change, negative = inhibition [7] -2.31% | Potency [10]

CN1C(=O)CC[C@@H]1c1cccnc1
5.39%: max response [7, 13]
inactive: activity change, negative = inhibition ([1]; at 17.2 µM (top of the series)) 10.4% | activity change, negative = inhibition ([1]; at 38 µM (top of the series)) -5.74% | Potency [2] | activity change, negative = inhibition ([3]; at 17.2 µM (top of the series)) 1.15% | activity change, negative = inhibition ([3]; at 38 µM (top of the series)) 1.74% | activity, negative = inhibition ([4]; at 17.2 µM (top of the series)) -1.06% | activity, negative = inhibition ([4]; at 38 µM (top of the series)) 17.2% | Potency [5] | Potency [6] | activity change, negative = inhibition [7] 0.0072% | Potency [10]
2.29%: max response [7, 14]
